This is a sample that favours compounds with a hit; in the whole collection about 6.6% have one here.
KB-3-1 cytotox = KB-3-1 parental cell cytotoxicity | 1.4% of 400,000 active | AID 1347075 | Potency, µM (series often up to 46.1 µM), actives largely listed as cytotoxic | KB-3-1 viability, CellTiter-Glo ATP luminescence, 72 h; further: on the % scale 0 is the no-effect control and ±100 the full control effect; nearly all actives have a fitted effect of over 60% in size
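Multi-concentration cytotoxicity screen in KB-3-1 cells grown in DMEM lacking phenol red with 10% FBS. After 72 h at 37 °C with compound, ATP-dependent luminescence was recorded.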
HT1080 IDH1KD tx = toxicity to HT-1080 IDH1 knockdown cells (counter line) | HT-1080 IDH1 knockdown viability, ATP luminescence, 48 h | Potency, µM (titrated, usually from 46.1 µM), for the others: top-dose activity, negative = toxicity, actives largely listed as cytotoxic | 2% of 360,000 active;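 further: 0% = DMSO wells and -100% = cell-free medium wells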
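Luminescent ATP read-out (CellTiter-Glo, 10 min at room temperature) after 48 h compound exposure at 37 °C gave viability of IDH1-knockdown HT-1080 cells. Activity was normalised to DMSO and cell-free wells, then fitted as concentration-response curves.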
KB-V1 cytotox = kills drug-selected multidrug resistant KB-V1 cells; KB-V1 MDR cells viability, CellTiter-Glo, 72 h; Potency, µM (doses to about 46.1 µM), hits mostly cytotoxic; 3.4% of 400,000 active; further: on the % scale 0 is the no-effect control and ±100 the full control effect; nearly all actives have a fitted effect of over 60% in size
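KB-V1, DMEM (no phenol red) + 10% FBS; cpd pin-transferred, titration series; 72 h, 37 degrees C; CellTiter-Glo, luminescence. Data normalized, curve-fit.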
HepG2 viability = counter-screen for TGF-b inhibitors: cytotoxicity in HepG2 cells. HepG2 CAGA-GFP viability, ATP luminescence, 18 h. Potency, µM (top dose mostly 46.1 µM), inactives show at the highest dose activity change, negative = cytotoxicity, hits mostly cytotoxic. 0.76% of 410,000 active. AID 588856
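CellTiter-Glo luminescence gave cytotoxicity after 18 hours at 37 degrees C. The cells were HepG2 CAGA-GFP in 1% FBS DMEM, stimulated with 500 pg/mL TGF-beta after compound addition. %Activity was normalised to no-cell wells (complete cell-killing) and DMSO (no toxicity), and curves were fitted and classified.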
TGFb SMAD3 inh = blocks TGF-b signaling; 1.2% of 410,000 active; HepG2 CAGA-GFP TGF-b/SMAD3 reporter, GFP fluorescence, 18 h; TGF-beta stimulated, 500 pg/mL final; Potency, µM (titrated, usually from 46.1 µM), without a hit: at the top dose activity, negative = inhibition, actives largely listed as inhibitors; further: on the % scale 0 is the no-effect control and ±100 the full control effect; nearly all actives have a fitted effect of over 65% in size
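Read-out: total well GFP (ex488/em500-530) summed from mean per-cell fluorescence. Cells: HEPG2 CAGA-GFP, 1% FBS DMEM, 18 h at 37 degrees C with 500 pg/mL final TGF-beta. Unstimulated wells served as the full-inhibition control; stimulated DMSO wells = 0%.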
HT1080-NT tox = kills 2HG-producing HT-1080-NT fibrosarcoma cells. Potency, µM (doses to about 46.1 µM), for the others: top-dose activity, negative = less viability, usual class: cytotoxic. HT-1080-NT fibrosarcoma viability, CellTiter-Glo ATP luminescence, 48 h. 1.6% of 360,000 active;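 further: NT is the 2HG producing partner of a matched IDH1 knockdown line; 0% = DMSO-treated cells and -100% = media-only wells without cells; nearly all actives have a fitted effect of over 55% in size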
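750 cells/well, RPMI + 5% FBS; 2 h settle, compound pin-transfer, 48 h at 37 degrees C. CellTiter-Glo 10 min RT, luminescence. Normalized to DMSO and media-only wells.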
An asterisk follows results filed as active; i = inactive; u = inconclusive; x = no result shown; [ ] = dose if it differs, or a comment. The call rests on the fitted dose curve; in most records, active means well fitted curve in the direction sought with a large enough effect; inconclusive means small, poorly fitted or top-dose-only effect, or another doubt; inactive means no such curve, though single readings can be large; an effect the other way counts as inactive or inconclusive. Potency means the concentration at half of the fitted maximal effect.

SMILES	KB-3-1 cytotox	HT1080 IDH1KD tx	KB-V1 cytotox	HepG2 viability	TGFb SMAD3 inh	HT1080-NT tox
CCCOc1ccc2ccccc2c1/C=N/n1c(C)nnc1-n1nc(C)cc1C	5.2µM*	4.1µM*	5.8µM*	-38%	u	u
COc1ccc(/C=C/C(=O)NCc2cnn(C)c2C)cc1COc1ccc(Br)cc1	i	u	15µM*	-2%	u	-22%
OCCN1CCN(c2ncnc3c2ncn3[C@H]2CN(Cc3ccc(-c4ccccc4)cc3)C[C@@H](CO)O2)CC1	i	u	i	-34%	-6%	21µM*
CC(=O)Nc1cc(-c2cccc(C(=O)NCCN(C)C)c2)cn2c(-c3ccc(S(C)(=O)=O)cc3)cnc12	i	2%	i	-13%	-3%	4%
Cc1ccccc1-c1noc(-c2ccc(NCc3ccco3)c([N+](=O)[O-])c2)n1	i	x	u	-1%	89%	x
Cn1c(N)c(C(C[N+](=O)[O-])c2c(F)cccc2Cl)c(=O)n(C)c1=O (stereo not given)	u	u	i	-25%	0%	u
CCOc1ccc(NC(=O)C(C)n2c(=O)cc(C)c3c(C)nn(-c4ccccc4)c32)cc1 (stereo not given)	i	x	i	6%	-14%	x
O=C(O)c1ccc(NC2=Nc3cccc4cccc2c34)cc1	u	19%	15µM*	-6%	-4%	-3%
Cc1nn(Cc2ccccc2)c(Cl)c1/C=N/NC(=O)CNc1cccc(C(F)(F)F)c1	i	-15%	9.2µM*	-41%	-13%	-14%
Cc1cc(O)cc(O)c1/C=N/NC(=O)c1ccc2c(c1)OCCO2	u	13µM*	u	-18%	-1%	u
O=C(c1ccc(Oc2ccc(C(F)(F)F)cn2)cc1)N1CCN(c2ccccc2)CC1	u	-26%	21µM*	-34%	-10%	-14%
CC(=O)c1ccc(Nc2cc(C)nc3ccc(C)cc23)cc1	u	u	u	-45%	-13%	21µM*
O=C(CNC(=O)c1ccc2c(c1)OCO2)N/N=C/c1cccc([N+](=O)[O-])c1	i	16%	i	2%	-10%	16%
COc1ccc(S(=O)(=O)c2c(Nc3c(C)cccc3C)sc(C(=O)c3ccc4c(c3)OCO4)c2N)cc1	3.7µM*	x	u	4%	-21%	x
O=S(=O)(c1ccccc1)N1CCN(c2cccc(Cl)c2)CC1	i	5%	i	-7%	11%	-3%
CCc1ccc(CNC(=O)C(CC)n2ccc3cc(S(=O)(=O)N4CCCCC4)ccc32)cc1 (stereo not given)	i	x	i	-7%	-23%	x
C=CCN(C)CC/C=C1\c2ccccc2CSc2ccccc21	i	-26%	i	-41%	-16%	u
CCn1cc(S(=O)(=O)c2cc(C)cc(C)c2)c(=O)c2cc(F)c(N3CCCC3)cc21	x	x	x	-3%	-2%	x
Cc1ccc(NC(=S)NCc2cccn2C)cc1	i	u	u	-11%	0%	u
CCN(CC)c1ccc(/C=C/c2ccncc2)cc1	0.52µM*	x	i	-38%	88%	x
Cc1cc(C(=O)CSc2nncs2)c(C)n1-c1c(C)n(C)n(-c2ccccc2)c1=O	i	5%	i	-2%	-4%	6%
CCOC(=O)c1c(-c2cccs2)csc1NC(=O)C(C)(C)C	i	-3%	15µM*	-25%	12%	2%
CC1=C(C(=O)Nc2ccc(C)cc2C)C(c2cc(Br)ccc2F)n2ncc(C(=O)Nc3ccc(C)cc3)c2N1 (stereo not given)	x	x	x	-43%	4%	x
COc1ccccc1CNc1nc(Nc2ccccc2OC)c2sccc2n1	i	5%	i	-30%	-9%	17%
CCN(CC)CCCNC(=O)CCCn1ncn2c(cc3occc32)c1=O	x	x	x	0%	x	x
SMILES	KB-3-1 cytotox	HT1080 IDH1KD tx	KB-V1 cytotox	HepG2 viability	TGFb SMAD3 inh	HT1080-NT tox
O=C(Nc1ccc(S(=O)(=O)N(Cc2ccccc2)c2ccccc2)cc1)c1ccc([N+](=O)[O-])cc1	i	x	u	-28%	-5%	x
CCOc1ccc(C2C(=O)N(C3CCCCCC3)CC(=O)N2CCC2=CCCCC2)cc1OC (stereo not given)	x	x	x	-30%	u	x
Cn1c(=O)c2c(nc(CN3CCc4ccccc4C3)n2Cc2ccc(F)cc2)n(C)c1=O	i	-3%	9.2µM*	-6%	u	-1%
COc1ccc(C(=O)NNC2=Nc3cccc4cccc2c34)cc1	i	-4%	u	-5%	10%	-21%
CCCS(=O)(=O)Nc1cc2c(cc1NCc1ccccc1)n(C)c(=O)n2C	i	x	u	-22%	14%	x
Cc1nn(-c2ccccc2)c(C)c1/C=N/NC(=O)c1cc(C(C)(C)C)[nH]n1	i	-9%	u	-8%	-10%	-6%
COCCCNC(=O)c1c(NC(=O)Cc2coc3cc(C)ccc23)sc2c1CCCC2	i	x	i	-53%	-15%	x
CCSc1nnc([C@H](Cc2c[nH]c3ccccc23)NC(=O)OC(C)(C)C)o1	i	10%	u	-6%	-28%	-2%
O=C(NC(c1ccco1)c1cc(Cl)c2cccnc2c1O)c1cccs1 (stereo not given)	i	x	u	x	x	x
CC(C)c1ccccc1-n1c(SCc2cc(=O)oc3ccc4ccccc4c23)nnc1-c1cccnc1	u	u	21µM*	13%	-34%	-26%
COc1ccc(C2=Nn3c(nnc3-c3ccccc3F)SC2)cc1OC1CCOC1 (stereo not given)	2.1µM*	x	21µM*	1%	-15%	x
Cc1ccccc1-n1c(=O)n(Cc2ccco2)c(=O)c2[nH]cnc21	i	-2%	i	5%	18%	3%
O=S(=O)(Nc1nc2ccccc2[nH]1)c1ccccc1	i	6%	21µM*	-3%	-8%	3%
Cc1ccc2c(C(=O)N3CCN(c4ccccc4)CC3)cc(-c3cccnc3)nc2c1C	i	23µM*	i	-4%	-8%	u
CCOC(=O)c1sc(NC(=O)CSc2nnc(C(C)C)n2C)nc1C	i	2%	23µM*	-2%	14%	12%
